Compound activity (PubChem)
Only some compounds are listed: those with a hit (about 11% of all), similar ones and a draw of the others.
Pf growth 96h = inhibits malaria parasite growth, 96 h. P. falciparum luciferase reporter growth, 96 h. Potency, µM (top dose mostly 28.7 µM), inactives show top-dose activity change, negative = inhibition, most hits filed as inhibitors. actives 6.9% (n = 320,000)
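Erythrocytes infected with luciferase-expressing P. falciparum were dispensed at 2% hematocrit and 0.05% parasitemia (final), then incubated with compounds 96 hours at 37 C in 5% CO2. Luminescence after detection reagent addition reported growth.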
Pf growth 48h = P. falciparum growth inhibition at 48 hours (one generation); actives 5.9% (n = 310,000); Potency, µM (titrated, usually from 28.7 µM), for the others: at the top dose activity change, negative = inhibition, usual class: inhibitors; AID 504832; P. falciparum luciferase growth in erythrocytes, 48 h
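A one-generation exposure of luciferase-tagged malaria parasites in RPMI 1640/Albumax erythrocyte culture, 37 C and 5% CO2. Inhibition is inferred from decreased luminescence after adding detection reagent.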
HCV inhibitor = HCV inhibition; Huh7.5.1 HCVcc-Cre infection, luciferase reporter, 44 h; Potency, µM (highest dose often 41.8 µM), without a hit: at the top dose activity change, negative = inhibition, most hits filed as inhibitors; actives 3.4% (n = 340,000)
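Luciferase read-out (15 sec integration) after a 15 min room-temperature substrate step quantifies HCVcc-Cre infection. Cells, 1,000 per well, had compound added 4 h post-plating, then virus at ~0.5 moi, and were cultured 44 h.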
AMA1-RON2 inh = disrupts binding of P. falciparum AMA1 to RON2; AlphaScreen AMA1-biotinylated RON2 peptide binding; Potency, µM (top dose mostly 58.2 µM), for the others: top-dose activity change, negative = inhibition, usual class: inhibitors; actives 0.2% (n = 360,000);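 also: 0% = vehicle wells and -100% = peptide control; nearly all actives have a fitted effect of over 45% in size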
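AMA1 (3D7) with his tag at 25 nM final met compounds first, then biotinylated RON2 peptide at 25 nM; detection used donor plus acceptor beads, 10 µg/mL apiece, read by AlphaScreen after 30 min at room temperature.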
* marks the source's active call; other numbers are inactive results; i = inactive; ? = inconclusive; · = not tested or not shown; [ ] = remark or other dose. Calls follow the shape of the dose curve; as a rule, active = well fitted curve in the direction sought with a large enough effect; inconclusive = small, poorly fitted or top-dose-only effect, or another doubt; inactive = no such curve, though single readings can be large; an effect the other way counts as inactive or inconclusive. Unless noted, % is scaled to controls: 0 for no effect and ±100 for the full control effect; potency is read from the fitted curve at half-maximal effect.

SMILES	Pf growth 96h	Pf growth 48h	HCV inhibitor	AMA1-RON2 inh
Cn1nc(-c2ccc(NCCO)c([N+](=O)[O-])c2)c2ccccc2c1=O	5.2µM*	-8%	-15%	5%
COc1cccc(OC)c1CC1SC(=O)NC1=O (centres undefined)	4%	6%	-5%	14%
Cc1c(C(=O)NCCN2C(=O)S/C(=C\c3cccnc3)C2=O)cccc1[N+](=O)[O-]	?	5.2µM*	1%	13%
Cc1cccc(C)c1NC(=O)C1CCCN1C(=O)Nc1cccc(F)c1 (centres undefined)	?	3%	19%	1%
Cc1cc(C)cc(Oc2nc3ccccn3c(=O)c2/C=C(\C#N)C(=O)NC2CCS(=O)(=O)C2)c1 (centres undefined)	-17%	?	-26%	14%
CN(C)CCNc1ncnc2oc(-c3ccccc3)c(-c3ccccc3)c12	?	?	3.2µM*	-10%
Cc1ccc(CSc2nnc(-c3ccncc3)o2)c(C)c1	?	-1%	-10%	-12%
O=C(C1=C(O)C(=O)N(CC2CCCO2)C1c1ccccc1Cl)c1ccco1 (centres undefined)	-5%	27%	6%	0%
Cc1cc(C)cc(NC(=O)c2ccc(S(=O)(=O)N(C)CC3CCCO3)cc2)c1 (centres undefined)	2.6µM*	?	-20%	-1%
Cc1c(C(=O)N2CCOCC2)sc(NC(=O)CCl)c1C#N	-23%	2.1µM*	-9%	-4%
O=C1CCCN2N=C(SCC(=O)Nc3ccc(OC(F)(F)F)cc3)SC2=N1	12µM*	-17%	25%	3%
OCCOc1ccccc1	0%	-14%	27%	-4%
COc1ccc(S(=O)Cc2ccc(C(=O)NCc3cccc(OC)c3)o2)cc1 (centres undefined)	-20%	4%	-7%	-5%
NC(N)=NC(=O)c1nc(Cl)c(N2CCCCCC2)nc1N	9.3µM*	4.7µM*	?	-9%
C=CCNS(=O)(=O)c1cc(S(=O)(=O)NCC=C)c(OC)cc1OC	2.9µM*	236%	-7%	9%
COC(=O)C1=C(C)NC2=C(C(=O)CC(C)(C)C2)C1c1cccc(C)n1 (centres undefined)	?	-17%	4%	16%
O=C(/C=C/c1cn(-c2ccccc2)nc1-c1cccs1)NCCN1CCOCC1	?	?	14µM*	-12%
COc1ccc(NC(=O)CN2C(=O)COc3ccc(S(=O)(=O)N4CCCCCC4)cc32)cc1	10µM*	5%	?	1%
O=[N+]([O-])c1ccc(Nc2nccc(Cl)n2)cc1	·	·	-8%	2%
C[C@H](NC(=O)c1ccccc1)C(=O)Nc1nc(-c2ccccn2)cs1	-10%	?	?	66%
CCc1ccc2[nH]c3nc(C)cc(C)c3c(=O)c2c1	0%	3.3µM*	1%	18%
Cc1cccc(OCC(=O)NCC(c2cccs2)N2CCOCC2)c1 (centres undefined)	-8%	-1%	2%	7%
Cc1ccc(S(=O)(=O)N2CCCC2CNC(=O)C(=O)NCCN2CCOCC2)cc1 (centres undefined)	14%	-5%	-17%	-3%
COc1ccccc1Nc1nc2ccc(C)cc2n2cnnc12	-1%	2%	6.3µM*	10%
COc1ccccc1C(=O)Nc1nc(-c2ccc(S(=O)(=O)N3CCOCC3)cc2)cs1	?	·	3.5µM*	-22%
SMILES	Pf growth 96h	Pf growth 48h	HCV inhibitor	AMA1-RON2 inh
COc1ccc(NC(=O)c2oc3ccc(S(=O)(=O)N4CCC5(CC4)OCCO5)cc3c2C)cc1	74%	3.7µM*	13µM*	-5%
COC(=O)c1ccc(NC(=O)c2c(C(=O)Nc3ccccc3)sc3nc(C)cc(=O)n23)cc1	12µM*	7%	-1%	-2%
CCCCNCCCOc1cc(Cl)ccc1Cl	6.6µM*	·	-23%	-12%
Cc1ccc(-n2cc(CNC(C)Cc3cnccn3)c(-c3cccc(C)c3)n2)cc1 (centres undefined)	21%	3.3µM*	-11%	-17%
Cc1cc(SCC(=O)c2cccs2)nc2ccccc12	-7%	27%	10µM*	-4%
COc1ccc2[nH]c(=O)c(CN(CCCN(C)C)C(=O)Nc3ccc(F)cc3)cc2c1	54%	13µM*	?	-1%
CC(=O)Nc1nnc(-c2c(-c3c(Cl)cccc3Cl)noc2C)o1	26%	18%	-9%	18%
Cc1ccc(Cn2ccc(NC(=O)CCSc3nc(-c4ccco4)cc(C(F)(F)F)n3)n2)cc1	·	10µM*	11µM*	14%
CCN(CC)CCNC(=O)c1ccc(NC(=O)c2cn(-c3ccc(F)cc3)nc2-c2cccc(OC)c2)cc1	1µM*	1.9µM*	?	-9%
COc1ccc(C2=NC(=O)/C(=C\c3cc(OC)c(OC)c(OC)c3)O2)cc1	0.93µM*	16%	35%	17%
COc1cc(C(=O)OC2C[C@H]3CC[C@@H](C2)N3C)ccc1O (some centres undefined)	31%	35%	2%	4%
CC1(Cc2ccc(F)c(Cl)c2)C(=O)Nc2c(Cl)cccc21 (centres undefined)	·	·	·	-2%
CC(C)(C)OC(=O)N[C@H]1C=C[C@@H](OC(=O)CC(=O)OCC(F)(F)F)C1	·	·	4%	-6%
COc1ccc(-c2nnc(SCc3csc(N)n3)n2C)cc1	?	?	-3%	11%
CCOc1ccc(NC(=O)c2cccc3ccccc23)cc1	?	12%	?	-2%
Cc1ccc(CNC(=O)CNS(=O)(=O)c2ccc3nc(C)sc3c2)cc1	?	74%	-6%	-1%
COc1ccccc1NC(=S)N/N=C1\CC(C)(C)Oc2ccc(O)cc21	6%	?	10µM*	90%
CCCN1CCC(=O)N([C@H](CN=[N+]=[N-])CC(C)C)CC1	4.7µM*	?	20%	14%
O=C(Nc1ccccc1F)c1ccc(C(=O)c2ccccc2)cc1	117%	85%	8%	10%
